High-throughput results from PubChem.
KB-3-1 tox: kills parental KB-3-1 adenocarcinoma cells; Potency, µM (doses to about 46.1 µM), usual class: cytotoxic; KB-3-1 viability, CellTiter-Glo ATP luminescence, 72 h; AID 1347075; actives 1.4% (n = 400,000); note: nearly all actives have a fitted effect of over 60% in size
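Using CellTiter-Glo luminescence, growth of non-resistant KB-3-1 adenocarcinoma cells is assessed 72 h after pin-tool compound addition at 37 °C. Normalized responses across the concentration series yield fitted curves.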
HT1080NT lethal: kills 2HG-producing HT-1080-NT fibrosarcoma cells; Potency, µM (series often up to 46.1 µM), for the others: top-dose activity, negative = less viability, hits mostly cytotoxic; HT-1080-NT fibrosarcoma viability, CellTiter-Glo ATP luminescence, 48 h; actives 1.6% (n = 360,000);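 note: NT is the 2HG producing partner of a matched IDH1 knockdown line; 0% = DMSO-treated cells and -100% = media-only wells without cells; nearly all actives have a fitted effect of over 55% in size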
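Fibrosarcoma NT cells, 750 per well in 5% FBS RPMI, were exposed to compound for 48 hours. Viability: CellTiter-Glo luminescence.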
KB-V1 cytotox: KB-V1 MDR subline cytotoxicity; Potency, µM (doses to about 46.1 µM), hits mostly cytotoxic; KB-V1 MDR cells viability, CellTiter-Glo, 72 h; actives 3.4% (n = 400,000); note: nearly all actives have a fitted effect of over 60% in size
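KB-V1, DMEM (no phenol red) + 10% FBS; cpd pin-transferred, titration series; 72 h, 37 degrees C; CellTiter-Glo, luminescence. Data normalized, curve-fit.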
TDP1 cell noCPT: qHTS for Inhibitors of human tyrosyl-DNA phosphodiesterase 1 (TDP1): qHTS in cells in absence of CPT; DT40 Tdp1-/- hTDP1 cells, no CPT, ATP luminescence, 48 h; Potency, µM (titrated, usually from 46.2 µM), for inactives: top-dose activity change, negative = growth inhibition, actives largely listed as inhibitors; actives 15% (n = 420,000); note: nearly all actives have a fitted effect of over 55% in size
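DT40 Tdp1-/-;hTDP1 cells, no CPT (DMSO vehicle only), 400 cells/well; compounds pin-transferred; ≥48 hr, 37 °C; CellTiter-Glo 30 min RT dark, luminescence read.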
HT1080 IDH1KD tx: kills HT-1080 cells with IDH1 knockdown; Potency, µM (highest dose often 46.1 µM), inactives show top-dose activity, negative = toxicity, usual class: cytotoxic; AID 686971; HT-1080 IDH1 knockdown viability, ATP luminescence, 48 h; actives 2% (n = 360,000);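 note: 0% = DMSO wells and -100% = cell-free medium wells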
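Cytotoxicity counter-line: IDH1KD HT-1080, 48 h, CellTiter-Glo. Curves classed by r2, magnitude and activity.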
DT40 TDP1 CPT: DT40-hTDP1 cell growth loss with CPT; Potency, µM (doses to about 46.2 µM), without a hit: at the top dose activity change, negative = growth inhibition, usual class: inhibitors; actives 12% (n = 420,000); AID 686979; chicken DT40 Tdp1-/-;hTDP1 cells + 20 nM CPT, ATP luminescence, 48 h; note: nearly all actives have a fitted effect of over 55% in size
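Chicken DT40 Tdp1-/- cells complemented with human TDP1, 400 cells/well, exposed to compounds plus 20 nM camptothecin for at least 48 h at 37 C; viability read as ATP content by CellTiter-Glo luminescence.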
The depositor's hits bear a star; i = inactive; ? = inconclusive; nt = no result given. A selection: hits, their analogues and other compounds. The true share with any hit is near 19%. Calls come from the whole dose curve; as a rule, active = well fitted curve in the direction sought with a large enough effect; inconclusive = small, poorly fitted or top-dose-only effect, or another doubt; inactive = no such curve, though single readings can be large; an effect the other way counts as inactive or inconclusive. Unless noted, % is set by controls: 0 for no effect and ±100 for the full control effect; potency is the fitted concentration of half-maximal effect.

SMILES | KB-3-1 tox | HT1080NT lethal | KB-V1 cytotox | TDP1 cell noCPT | HT1080 IDH1KD tx | DT40 TDP1 CPT
CC1(c2nnnn2Cc2ccccc2)CCC(=O)N1Cc1ccc(F)cc1 (stereo not drawn) | i | 15% | i | -14% | 4% | -12%
Cc1cc2oc(C(=O)Nc3ccc(S(=O)(=O)Nc4ncccn4)cc3)cc(=O)c2cc1C | i | nt | i | -14% | nt | -2%
Cc1ccnc(NC(c2cc(C)ccc2O)c2ccc3cccnc3c2O)c1 (stereo not drawn) | nt | nt | nt | 10µM* | nt | ?
COc1ccc([C@H]2CC(=O)C=C(c3cccc(OC(F)(F)F)c3)C2)cc1 | i | 17% | i | ? | 2% | 23µM*
Cc1cccc(C)c1OCCn1c(C2CC(=O)N(Cc3ccc(F)cc3)C2)nc2ccccc21 (stereo not drawn) | i | nt | i | 18µM* | nt | ?
C/C(=N\NC(=O)c1cccc(Cl)c1)C1C(=O)c2ccccc2C1=O | 23µM* | 13µM* | 9.2µM* | 0.82µM* | 8.2µM* | 0.92µM*
Cc1nc2ccccc2c2nc3ccccc3n12 | i | ? | i | 21µM* | 0% | ?
COc1cccc(-c2ccc3ncnc(NCc4cnc(C)cn4)c3c2)c1 | nt | nt | nt | 15µM* | nt | 23µM*
O=C1CCCC2=C1C(c1ccccc1Cl)N=C(Nc1nc3ccccc3o1)N2 (stereo not drawn) | i | nt | i | nt | nt | nt
Cn1c(=O)oc2cc(S(=O)(=O)N3CCCC(C(=O)N4CCN(c5ccc(F)cc5)CC4)C3)ccc21 (stereo not drawn) | i | nt | i | 4.1µM* | nt | 7.3µM*
COc1ccc(OC)c(NC(=O)CN(Cc2ccc(F)cc2)C2CCCCC2)c1 | 16µM* | ? | ? | 16µM* | ? | ?
Cc1ccc2cc(CN(CC3CCCO3)S(=O)(=O)c3cccc4nsnc34)c(=O)[nH]c2c1 (stereo not drawn) | i | -1% | i | 18µM* | 12% | ?
O=C(Cc1cccc2ccccc12)N/N=C/c1ccc(Sc2nc3ccccc3s2)o1 | ? | -1% | ? | ? | -22% | 16µM*
COc1ccc(CCNC(=O)CCNC(=O)c2ccco2)cc1 | i | 3% | ? | -8% | 2% | -10%
O=C(NCCC1=CCCCC1)C1CC(=O)N(Cc2ccccc2)C1 (stereo not drawn) | nt | 8% | nt | -4% | 9% | -3%
Cc1ccc(-c2cc(C(=O)Nc3ccccc3C(N)=O)c3ccccc3n2)o1 | i | -24% | ? | 10µM* | -29% | 15µM*
CC(C)(C)OC(=O)NCC1CCC(C(=O)NC[C@H](CC(=O)O)c2ccc(Cl)cc2)CC1 (stereo partly drawn) | i | 4% | i | -5% | 1% | -6%
CCN1C(=O)N[C@@H](c2cccc(C(F)(F)F)c2)C(C(=O)OC)=C1C | i | 5% | i | ? | 0% | 16µM*
Cc1ccc(C)c(N2CCN(C(=O)C3CCCN(S(=O)(=O)c4ccc5c(c4)oc(=O)n5C)C3)CC2)c1 (stereo not drawn) | i | nt | i | 12µM* | nt | 16µM*
COc1ccc(Nc2nc3cc(-c4ccsc4)sc3c(=O)n2C)cc1OC | i | -21% | i | ? | -20% | 13µM*
CCCCn1cc(S(=O)(=O)c2ccc(OC)cc2)c(=O)c2cc(F)c(N3CCOCC3)cc21 | i | nt | i | ? | nt | ?
CCCCC1=CC2=C(c3ccco3)C(=O)C(C)(OC(=O)c3ccc(OC)cc3)C(=O)C2=CN1CCOC (stereo not drawn) | i | 3% | i | -17% | 0% | -26%
NC(=O)c1cc(NC(=O)CCCc2nc3ccccc3s2)cc(C(N)=O)c1 | i | 6% | i | 2% | 0% | -1%
COc1ccc(/C=N/NC(=O)c2nc(-c3ccccc3)cc(-c3ccccc3)n2)cc1O | ? | ? | 16µM* | 16µM* | ? | 13µM*
CCCCCOc1ccc(/C=C/C(=O)Nc2sc3c(c2C(=O)OCC)CCC3)cc1OC | i | nt | i | ? | nt | -5%
SMILES | KB-3-1 tox | HT1080NT lethal | KB-V1 cytotox | TDP1 cell noCPT | HT1080 IDH1KD tx | DT40 TDP1 CPT
Cc1ccc2nc(CSc3nnc(NC(=O)COc4ccccc4)s3)cc(=O)n2c1 | nt | nt | nt | 1% | nt | -8%
COc1cc(NS(=O)(=O)c2cn(C)cn2)cc(OC)c1OC | i | -1% | i | 27% | -7% | -7%
C[C@@H]1CN([C@@H](C)CO)C(=O)c2cc(C3=CCCCC3)cnc2O[C@H]1CN(C)C(=O)Nc1cccc(F)c1 | i | -7% | i | -26% | -7% | -8%
O=c1oc2cc(O[C@@H]3OC[C@@H](O)[C@H](O)[C@H]3O)ccc2c2ccccc12 | i | 6% | i | -2% | 1% | 13%
Cc1ccc2nc(-c3ccncc3)c(Nc3ccc(C(C)C)cc3)n2c1 | i | nt | i | 7.3µM* | nt | 6.5µM*
CS/C(=N\S(=O)(=O)c1ccc(F)cc1)c1ccccc1 | i | nt | ? | ? | nt | ?
COc1ccc(C2CC(C(F)(F)F)n3nc(C(=O)NCc4cn(C)nc4C)c(Cl)c3N2)cc1 (stereo not drawn) | i | -27% | ? | 10µM* | -14% | 13µM*
Cc1cc(C)c(S(=O)(=O)c2ccccc2)c(Cl)n1 | i | -1% | i | -15% | 0% | -9%
Nc1nc2ccccc2n1C(=O)c1ccco1 | i | -7% | i | -10% | -18% | ?
O=C(CCl)Nc1ccc(N2CCCCCC2)cc1 | ? | 23µM* | i | 8.2µM* | 18µM* | 5.2µM*
